# High-throughput results from PubChem.
# An excerpt weighted towards active compounds, which were near 1.5% of everything screened.
# Neddylation inh: cullin neddylation inhibition | TR-FRET cullin neddylation, biochemical | inhibition, % at 25 µM | 0.58% of 360,000 active; in the data active = inhibition above about 36%
# NadD block: blocks S. aureus nicotinate mononucleotide adenylyltransferase; inhibition, % at 20 µM; 0.78% of 360,000 active; AID 602399; purified NadD enzyme, colorimetric absorbance read-out; in the data active = inhibition above about 26%
# NPR1 activator: GC-A (human) enzyme activation. activation, % at 10 µM. P16066. HEK293 GC-A cells, cGMP TR-FRET, EC30 ANP; 0% at EC30 ANP, 100% saturating ANP. AID 1671463. 0.14% of 370,000 active; in the data active = activation above about 40%
# Target sequence (P16066 whole entry, looked up): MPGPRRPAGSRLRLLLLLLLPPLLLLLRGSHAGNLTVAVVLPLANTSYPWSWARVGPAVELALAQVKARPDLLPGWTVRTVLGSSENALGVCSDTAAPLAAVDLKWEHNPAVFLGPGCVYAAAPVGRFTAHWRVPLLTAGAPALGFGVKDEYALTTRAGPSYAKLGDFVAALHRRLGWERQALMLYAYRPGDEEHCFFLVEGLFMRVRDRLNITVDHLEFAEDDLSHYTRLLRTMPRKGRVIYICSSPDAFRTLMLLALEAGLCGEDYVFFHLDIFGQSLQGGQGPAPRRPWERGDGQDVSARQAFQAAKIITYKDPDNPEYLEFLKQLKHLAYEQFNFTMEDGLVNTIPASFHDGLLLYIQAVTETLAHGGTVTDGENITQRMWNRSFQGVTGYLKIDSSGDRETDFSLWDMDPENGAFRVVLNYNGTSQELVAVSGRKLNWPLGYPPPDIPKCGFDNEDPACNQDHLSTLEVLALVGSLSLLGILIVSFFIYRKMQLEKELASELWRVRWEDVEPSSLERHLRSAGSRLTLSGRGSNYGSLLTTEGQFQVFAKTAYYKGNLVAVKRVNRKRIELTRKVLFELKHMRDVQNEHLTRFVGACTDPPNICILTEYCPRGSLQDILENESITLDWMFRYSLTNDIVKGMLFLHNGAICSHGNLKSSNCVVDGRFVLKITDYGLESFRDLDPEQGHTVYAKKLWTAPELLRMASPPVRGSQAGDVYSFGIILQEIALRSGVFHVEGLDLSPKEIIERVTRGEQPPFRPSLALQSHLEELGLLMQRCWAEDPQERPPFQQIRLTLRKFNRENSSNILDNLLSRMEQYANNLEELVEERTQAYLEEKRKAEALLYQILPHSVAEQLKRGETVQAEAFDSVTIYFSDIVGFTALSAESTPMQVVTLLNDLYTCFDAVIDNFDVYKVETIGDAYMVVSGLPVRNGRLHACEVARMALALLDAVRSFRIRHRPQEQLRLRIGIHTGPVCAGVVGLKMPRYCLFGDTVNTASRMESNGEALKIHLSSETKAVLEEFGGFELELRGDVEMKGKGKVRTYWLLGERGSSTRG
# GC-B act: GC-B (human) receptor activation; activation, % at 10 µM; 0.11% of 370,000 active; HEK293-GC-B cells, CNP EC30, cGMP TR-FRET; 0% at EC30 CNP, 100% saturating CNP;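 active = activation at 10 µM reaching about 35% in either raw or pattern-adjusted values, limit read from the data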
# NadD conf: NadD (S. aureus) inhibition, single concentration confirmation; shares compounds with NadD block; purified S. aureus NadD, colorimetric enzyme assay; inhibition, % at 20 µM; 13% of 2,000 active; AID 624309; in the data active = inhibition mostly above about 42%, no sharp cut-off; inactive = mostly below about 42%
# * hit, by the source's call; i = inactive; x = no result given.
SMILES,Neddylation inh,NadD block,NPR1 activator,GC-B act,NadD conf
O=C(/C=C(\Nc1cc(Cl)c(Cl)c(Cl)c1)c1ccccc1)c1ccccc1,x,x,1,-2,x
COc1cc(/C=C(\C#N)c2nc3ccccc3[nH]2)c([N+](=O)[O-])cc1OCc1ccccc1,3,40*,17,7,17
C[C@@H]1CN(C(=O)OC(C)(C)C)CCN1c1ccc(N2CCN(Cc3ccccc3)[C@@H](C)C2)c(C#N)c1,x,x,6,3,x
COC(=O)Cn1c(=NC(=O)c2nc3ccccc3s2)sc2cc(S(C)(=O)=O)ccc21,x,x,11,2,x
COc1cc(/C=C/c2ccc3cccc(O)c3n2)c(Br)cc1O,3,28*,13,-6,13
CCOC(=O)Cn1cc(CN2C(C(=O)OC)CN(C3CC3)CCS2(=O)=O)nn1 (configuration not stated),x,x,1,1,x
COC(=O)[C@]12C[C@H](CC(=O)N3CCOCC3)C(=O)N(Cc3ccccc3)C1=C[C@H](C(C)(C)C)O[C@@H]2C,x,x,-4,-9,x
Cc1ccnc(NS(=O)(=O)c2ccc(N3C(=O)c4c(Cl)c(Cl)c(Cl)c(Cl)c4C3=O)cc2)n1,-1,34*,12,1,6
NC(=S)N/N=C/c1ccc(-c2cc(Cl)ccc2Cl)o1,-3,43*,-19,0,26
CCCn1c(C)nc2c(c1=O)c1nc3ccccc3nc1n2CCC1=CCCCC1,x,3,22,-3,x
CC(C)C[C@H]1COc2cccc(F)c2S(=O)(=O)N1C,x,x,3,-2,x
S=c1[nH]nc(-c2cc(-c3ccccc3)n[nH]2)n1/N=C/c1ccccc1,12,9,-3,-12,x
Cn1c(NC(=O)c2ccccc2)nc(Cc2ccccc2)c1-c1ccccc1,x,x,1,3,x
C#Cc1ccc([C@@H]2C=C(C(=O)NCc3ccccc3)O[C@H](OCCCCO)C2)cc1,-5,39*,1,-5,33
COCCN1C(=O)Cc2c1nc(N)c1c(N)nc(N3CCN(c4ccc(F)cc4)CC3)c(C#N)c21,-3,37*,2,7,9
Cc1cc(SCC(=O)c2cccc([N+](=O)[O-])c2)nc(=O)[nH]1,-23,33*,x,x,34
CCCCCOc1ccc(/C=N/NC(=O)CSc2nnc(-c3ccc(OC)cc3)n2-c2ccc(C)cc2)cc1,x,x,-4,10,x
COc1ccc(-n2c(SCC(=O)Nc3ccccc3)nnc2-c2ccc(NS(=O)(=O)c3ccc(C)cc3)cc2)cc1,-50,49*,-1,-2,44
COc1cccc(-c2nnc(NC(=O)c3ccc4ncsc4c3)o2)c1,-7,31*,-5,1,8
CN(C)c1ccc(/C=N/NC(=O)CNC(=O)/C=C/c2ccccc2)cc1,12,-9,-4,-2,x
O=C(/C=C/c1ccco1)NC(=S)Nc1cccc(-c2nc3ccccc3o2)c1,-7,31*,-4,0,-5
Cc1cc2cc(CNC(=O)Nc3ccc(Cl)c(Cl)c3)ccc2n1C,-186,31*,2,-3,17
CCOC(=O)C1=C(O)/C(=C/c2ccc(CNC(=O)C(=O)Nc3ccc(C)cc3)o2)N=C1C,-5,46*,-1,3,6
Cc1ccc(CNC(=O)c2ccc(N3CCC4(CC3)CC(c3cccc(Br)c3)=NO4)c(NC(=O)c3c(Cl)cccc3Cl)c2)cc1,-53,33*,-2,3,-1
Cc1cc(/C=C2/SC(=S)N(c3ccc([N+](=O)[O-])cc3)C2=O)c(C)n1-c1cccnc1,-21,17,0,-5,x
O=C(CC1N=C2c3ccccc3N=C(SCc3ccc(Cl)cc3)N2C1=O)NCc1ccco1 (configuration not stated),-46,49*,x,x,60*
COc1cc(/C=N/NC(=O)c2ccncc2)cc(OC)c1OC,-12,0,2,-2,x
CC(C)(C)OC(=O)[C@H](Cc1ccccc1)NC(=O)c1ncn2c1c(=O)[nH]c1ccc(Br)cc12,-317,40*,19,39*,4
